Results published in PubChem BioAssay AID778 (Sanford-Burnham Center for Chemical Genomics, 2007).
The whole screen tested about 96,000 compounds, of which about 20,000 (21%) were called active.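 The calls were made as follows: active = CYP2C19 inhibition above a set limit at 5 µM in the primary screen (cut at about 50% in these data); inactive = the rest.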 The list is a sample of the results.

target: Cytochrome P450 2C19 (Homo sapiens) (UniProt P33261); assay: blockers of cytochrome P450 2C19 activity – biochemical, luminescence, ADME assay, primary screen (AID 778); conditions: CYP2C19 Supersomes, luciferin-H EGE luminescence, 30 min; at 5 µM; stronger effect = higher value;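 also: plate controls were negative control wells for no effect and 2.5 mM tranylcypromine positive control for full effect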
Sequence (P33261 whole entry, looked up): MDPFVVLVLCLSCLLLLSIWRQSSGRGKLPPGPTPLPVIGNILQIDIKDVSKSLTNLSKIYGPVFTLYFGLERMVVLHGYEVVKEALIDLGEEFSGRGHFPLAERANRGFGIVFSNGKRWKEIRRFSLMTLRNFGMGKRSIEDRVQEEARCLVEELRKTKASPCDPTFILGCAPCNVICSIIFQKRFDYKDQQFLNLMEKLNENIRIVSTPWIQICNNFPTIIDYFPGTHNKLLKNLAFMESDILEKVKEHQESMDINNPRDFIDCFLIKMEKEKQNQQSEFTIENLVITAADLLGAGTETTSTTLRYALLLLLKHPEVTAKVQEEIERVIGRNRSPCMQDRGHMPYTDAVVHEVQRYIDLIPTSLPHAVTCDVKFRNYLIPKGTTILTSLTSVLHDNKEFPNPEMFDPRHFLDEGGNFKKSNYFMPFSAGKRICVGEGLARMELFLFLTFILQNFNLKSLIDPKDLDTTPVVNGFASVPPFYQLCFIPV

inhibition, active:
CCOC(=O)c1c(C)[nH]c(C(=O)COc2ccc3c(c2)OCO3)c1C 78.4%
COc1ccc(C(c2nnnn2C2CCCCC2)N2CCN(c3ccccc3F)CC2)cc1 (stereo unspecified) 80.6%
CCOC(=O)C1(S(=O)(=O)c2ccccc2)CCN(Cc2ccccc2)CC1 51.8%
COc1ccc(S(=O)(=O)N2CCC(C(=O)N3CCc4ccccc4C3)CC2)cc1OC 53.6%
FC(F)Oc1ccccc1C1CC(c2ccc(Br)s2)Nc2ncnn21 (stereo unspecified) 98.5%
Cc1nc2nc3c(cn2n1)C(=O)CC(c1ccccc1)C3 (stereo unspecified) 99.6%
O=C(c1c(Cl)nc2sccn12)N1CCCc2ccccc21 91.5%
O=[N+]([O-])c1ccc(NCCCN2CCOCC2)c(Cl)c1 52%
CC(C)N(c1ccccc1)c1ncnc(NCCC(=O)O)c1[N+](=O)[O-] 55%
Cc1nn(Cc2ccccc2)c(Cl)c1C(=O)OC1CCOC1=O (stereo unspecified) 63.5%
Cc1cc(C)cc(N(CC(=O)NCC2CCCO2)S(=O)(=O)c2c(C)noc2C)c1 (stereo unspecified) 82.9%
CCCn1c(C(O)c2ccc(OCC)cc2)nc2ccccc21 (stereo unspecified) 90.6%
CCOc1ccc(C(=O)Nc2ccncc2)cc1 97.9%

inhibition, inactive:
CCOc1ccc(CN2CCCN(C)CC2)cc1 -4.6%
O=C(CCN1C(=O)COc2ccccc21)NCCCN1CCN(c2ccc(F)cc2)CC1 -10.1%
Cc1ccc(C(c2sc3nc(C)nn3c2O)N2CCN(c3ccc(F)cc3)CC2)cc1 (stereo unspecified) 42.9%
Cc1cc(=O)[nH]c(SCC(=O)N2c3ccccc3CC2C)n1 (stereo unspecified) 1.8%
CC(=O)Nc1ccc(N2C(=O)C3C4CC(=O)C(c5ccccc54)C3C2=O)cc1 (stereo unspecified) 30.7%
C=CCn1c(SCCOc2ccc(OC)cc2)nnc1C(NC(=O)c1ccc(OC)cc1)C(C)C (stereo unspecified) 35.4%
Clc1ccccc1CSc1nnc(-c2ccco2)c(-c2ccco2)n1 31.1%
COc1ccccc1NC(=O)c1ccc2nc(N3C(=O)CCC3=O)sc2c1 13.6%
O=C(Nc1cccnc1)c1ccc2c(c1)OCO2 35.6%
O=C(Cn1nnc2ccccc2c1=O)Nc1cc(C(F)(F)F)ccc1N1CCOCC1 31%
CCc1ccc(N2CC(C(=O)NC3=NCCS3)CC2=O)cc1 (stereo unspecified) -1.1%
Cc1ccc(NC(=O)N2CCC(O)(c3cccnc3)CC2)cc1 2.2%
COc1ccc(-c2cc3nc(C)c(CCC(=O)NC(C)CCc4ccco4)c(C)n3n2)c(OC)c1 (stereo unspecified) 30.5%
COC(=O)Nc1c(C)n(C)n(-c2ccccc2)c1=O -13.8%
CCC(C(=O)NC1CCCC1)N(C(=O)c1snc(C(N)=O)c1N)c1ccc2c(c1)OCCO2 (stereo unspecified) -2.4%
Cc1ccc(NC(=O)C2CCCN(S(=O)(=O)c3c(C)noc3C)C2)c(C)c1 (stereo unspecified) 11.2%
Cc1ccc(-n2ncc3c(Nc4cccc(C(=O)O)c4)ncnc32)cc1 -20%
C=CCn1c(SCC(=O)c2ccc(Br)cc2)nnc1C(C)NC(=O)Cc1ccc(OC)cc1 (stereo unspecified) 11.6%
CCCC(=O)Nc1cccc(-c2cn3ccsc3n2)c1 -11.8%
Cc1cc(-c2ccccc2)nc(N2CCC(C(=O)NC34CC5CC(CC(C5)C3)C4)CC2)n1 8.2%
CC(=O)NCCc1ccc(S(=O)(=O)N(C)C2CCS(=O)(=O)C2)cc1 (stereo unspecified) -2.2%
C=C1c2cc(CC)ccc2NC(=O)N1c1ccc(C)cc1 32.6%
COc1ccc(C(=O)Oc2cc(/C=N/NS(=O)(=O)c3ccc(C)cc3)ccc2OC)cc1 4.8%
CCOC(=O)c1c(NC(C)=O)sc2c(O)c(Br)ccc12 3.8%
O=C(Cn1ccc([N+](=O)[O-])n1)NCc1cccs1 0.6%
Cc1oc(-c2cccc(Cl)c2)[n+]([O-])c1C -4.8%
COc1ccccc1CNC(=O)C1CCCN(S(=O)(=O)c2cccc3cccnc23)C1 (stereo unspecified) 16%
COC(=O)c1ccc(NC(=O)Nc2ccc(C)cc2)cc1 2.9%
CCOC(=O)c1c(C)oc2ccc(OCC(=O)N(CC)CC)cc12 47.5%
Cn1ncc2c(Nc3cccc4ccccc34)ncnc21 12.9%
Nc1nonc1-c1nc2ccccc2n1CCC(=O)O -2.5%
COC(=O)c1ccccc1NC(=O)Cn1nc(C(F)(F)F)c2c1CCC2 36.4%
CSc1nc(C)cc(SC(C(C)=O)C(=O)Nc2ccccc2)n1 (stereo unspecified) 11.6%
CCOC(=O)c1[nH]c2ccc(OC)cc2c1NC(=O)CCN1CCN(Cc2ccccc2)CC1 32.7%
CCC(Sc1nncn1C)C(=O)Nc1nnc(-c2ccc(Cl)cc2)s1 (stereo unspecified) 17.4%
O=C(Cn1nnc(-c2ccc(CN3CCOCC3)cc2)n1)NC1CCCCC1 9%
Brc1ccc(/C=N/N2CCN(C3c4ccccc4-c4ccccc43)CC2)s1 11.5%
Cc1cccc(C(=O)Nc2ccccc2-c2nnn(CC(=O)Nc3ccc4c(c3)OCCO4)n2)c1 -12.5%
Cc1cc(C(F)(F)F)nn1CC(=O)N1CCCC1 -1.5%
CCCn1c(=NC(C)=O)c(C(=O)OCC)cc2c(=O)n3ccccc3nc21 -6.3%
CCN1C(=O)c2cccc3c(N)ccc1c23 23.7%
O=C(c1ccco1)N1CCN(C(=O)c2ccc(COc3ccc(F)cc3)o2)CC1 25.1%
CCOC(=O)c1cc(-c2ccc(Cl)s2)nc2c1c(C)nn2C 17.2%
CCCN1CCN(CCCNC(=O)CN2C(=O)COc3ccccc32)CC1 -16.5%
CCCCC(=O)Nc1ccc(C(=O)NCCCn2ccnc2)cc1 37.9%
Nc1c(-c2cccc(Cl)c2)cnn1-c1cccc([N+](=O)[O-])c1 24%
CCN(c1ccccc1)S(=O)(=O)c1ccc(N)cc1 12.9%
Cc1ccc(S(=O)(=O)N2C3C=CC(C3)C2C(=O)O)cc1 (stereo unspecified) 10.3%
CN(c1ccc(C(=O)NCc2ccccn2)cc1)S(C)(=O)=O 14.5%
CC/C(C)=N/Nc1nc2sc3c(c2c(=O)[nH]1)CC(C)(C)OC3 36.9%
Cc1ccc2c(C(=O)CN3CCCC3)c(C)[nH]c2c1 26.2%
Cc1ccc(F)cc1NC(=O)c1ccc2c(c1)OCO2 33.3%
CCCCNC(=O)C1CCCN(S(=O)(=O)c2ccc(S(=O)(=O)NCC(C)C)cc2)C1 (stereo unspecified) 6.5%
